21 compounds from PubChem BioAssay AID602 (SRMLSC, 2007) can be followed below.

In all, about 85,000 compounds went through this assay and about 35 (0.04%) were called active.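 Rule for the calls: active = viability drop by adding the cancer drug above about 55%, with treated viability meeting a 40% cutoff (limit read from the data); inactive = the rest, inconclusive results apart.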 This excerpt belongs to a sample that is enriched for actives.

The test can be described thus: reversal of MRP1-mediated doxorubicin resistance, primary screen, H69AR cells, doxorubicin co-treatment (AID 602).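 For differential viability (reversal): larger differential means the compound sensitizes cells more to doxorubicin.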 Conditions: CellTiter-Glo, 72 h, at 10 µM; for differential viability (reversal): stronger effect = higher value. In general terms: ATP-based viability assays read luminescence as a measure of living cells.
Where [1] appears, read: H69AR cells + 2 uM doxorubicin, measured here: viability with 2 uM doxorubicin, stronger effect = lower value.
Setting [2] is: H69AR cells, measured here: cytotoxicity without doxorubicin.

For orientation: viability means a read-out of living cells in per cent, often relative to untreated cells. `CCn1c(SCC(=O)c2ccc3ccccc3c2)nnc1-c1cccs1`: the differential viability (reversal) (H69AR cells + 2 uM doxorubicin) is 5.66% (inactive). Also, the viability came out at 98.1% under setting [1] and 104% under setting [2].
As for `Cc1cc2nnc(SCC(=O)N3CCN(c4ccccc4)CC3)n2c(N)n1`, the differential viability (reversal) (H69AR cells + 2 uM doxorubicin) is -1.47% (inactive). The viability worked out at 65.8% under setting [1] and 64.4% under setting [2].
Take `Nc1nc(C23CC4CC(CC(C4)C2)C3)cs1`: where the note is “H69AR cells + 2 uM doxorubicin”, the differential viability (reversal) is -3.46% (inactive). For the same compound, the viability is 96.8% under setting [1] and 93.3% under setting [2].
Turning to `COc1ccc(/C(N)=N/OC(=O)Oc2ccccc2)cc1`, the differential viability (reversal) (H69AR cells + 2 uM doxorubicin) is -10.6% (inactive). In addition, the viability under setting [1] amounted to 93.2% and the viability under setting [2] turned out to be 82.6%.
The like results for `CCOC(=O)C(C)Sc1nc2ccccc2c(=O)n1CC1CCCCC1` (stereo not drawn) were, in that order, 7.81% (inactive), 74.6% and 82.4%.
Regarding `O=S(=O)(Nc1ccc(Oc2ncccn2)c(Cl)c1)c1ccc(F)cc1`, for the setting “H69AR cells + 2 uM doxorubicin”, the differential viability (reversal) was 4.78% (inactive). Besides, the viability is 88.8% under setting [1] and 93.6% under setting [2].
The like results for `COc1ccc(-c2cc(C(=O)NCc3ccco3)no2)cc1OC` were, in that order, 7.53% (inactive), 92.6% and 100%.
The like results for `CCN(c1ccccc1)S(=O)(=O)c1ccc(NC(=O)C(C)(C)C)cc1` were, in that order, -29.8% (inactive), 64.7% and 34.8%.
The matching figures for `CCCC(=O)C1CCN(Cc2ccccc2)CC1`: 1.73% (inactive), 91.3% and 93%.
Consider `COC(=O)C1=C(C(=O)OC)C2(OC1c1ccc(Br)cc1)C(=O)c1ccccc1C2=O` (stereo not drawn), for which the differential viability (reversal) (H69AR cells + 2 uM doxorubicin) was 12.1% (inactive). The viability by setting is: under setting [1], 94%; under setting [2], 106%.
The matching figures for `CC(c1ccco1)N(C(=O)Nc1ccccc1)C1CCCCC1` (stereo not drawn): 8.57% (inactive), 69.1% and 77.7%.
The matching figures for `CC(=O)Nc1ccc(N2C(=O)CCC2=O)cc1C`: -10.5% (inactive), 86.7% and 76.2%.
`O=C(CN1CCCCC1)N1c2ccccc2Sc2ccc(C(F)(F)F)cc21`: the differential viability (reversal) (H69AR cells + 2 uM doxorubicin) was -4.36% (inactive). For the same compound, the viability came to 91.2% under setting [1] and 86.8% under setting [2].
As to `COc1ccccc1C(c1nnnn1C(C)(C)C)N1CCN(Cc2ccccc2)CC1` (stereo not drawn), the differential viability (reversal) (H69AR cells + 2 uM doxorubicin) is 9.02% (inactive). The viability is, setting by setting: under setting [1], 76.2%; under setting [2], 85.2%.
The matching figures for `CCN(CC(=O)Nc1ccccc1OC)C(=O)Cn1cnc2ccccc2c1=O`: 8.46% (inactive), 84.2% and 92.7%.
For `Cc1cc(NC(=O)CSc2nc(C(C)C)nc3sc4c(c23)CCC(C)C4)no1` (stereo not drawn), the differential viability (reversal) (H69AR cells + 2 uM doxorubicin) was -2.83% (inactive). Moreover, the viability came to 8.84% under setting [1] and 6.01% under setting [2].
As for `COc1ccc(C(=O)Nc2nc(-c3ccc(S(=O)(=O)N4CCOCC4)cc3)cs2)cc1`, under “H69AR cells + 2 uM doxorubicin”, the differential viability (reversal) was -4.07% (inactive). Moreover, the viability was determined as 62.1% under setting [1] and 58% under setting [2].
On to `CCOC(=O)C1=C(C)NC2=C(C(=O)CC(C)(C)C2)C1c1ccsc1` (stereo not drawn), for which the differential viability (reversal) (H69AR cells + 2 uM doxorubicin) was -1.33% (inactive). Also, the viability under setting [1] is 85.8% and the viability under setting [2] was 84.5%.
For `CCCCC(C(=O)OCC(=O)c1ccc(OC)cc1)N1C(=O)c2ccccc2C1=O` (stereo not drawn), the differential viability (reversal) (H69AR cells + 2 uM doxorubicin) is -8.79% (inactive). The viability by setting is: under setting [1], 104%; under setting [2], 95%.
The like results for `CCOC(=O)CSc1nc2ccc(C)cc2[nH]1` were, in that order, 2.1% (inactive), 87.3% and 89.4%.
Regarding `COc1ccc(NC(=O)C2C3C=CC(C3)C2C(=O)NCc2ccccn2)c(OC)c1` (stereo not drawn), the differential viability (reversal) (H69AR cells + 2 uM doxorubicin) was 48.3% (inactive). Moreover, the viability under setting [1] stood at 44.7% and the viability under setting [2] was 93.1%.
